PubChem BioAssay (NCI)
This is part of a sample that, as a whole, favours compounds with a hit. Of some 79,000 tested, about 15% had one in any assay. A number with no mark means an inactive call. The source made the active and inactive calls. Cut-off read from the data, not from the text of the source: active = growth inhibition above about 70%; inactive = the rest.

Tests used:
[1] = NCI Yeast Anticancer Drug Screen. Data for the rad50 strain (AID 155);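 note: 0% = growth of vehicle-only cultures of the same strain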; conditions: S. cerevisiae rad50 strain growth inhibition, active compounds read high
How it was run: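 Genetically altered yeast (DNA repair pathway); compound treatment; growth inhibition vs vehicle ctrl.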

[2] = NCI Yeast Anticancer Drug Screen. Data for the mec2-1 strain (AID 157); conditions: S. cerevisiae mec2-1 strain, active compounds read high
How it was run: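 Growth inhibition is read against vehicle-treated controls after compound exposure of the mec2-1 yeast strain, which is defective in DNA damage repair or cell cycle control.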

[3] = NCI Yeast Anticancer Drug Screen. Data for the sgs1 mgt1 strain (AID 161);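 note: 0% = growth of cultures given vehicle only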; conditions: S. cerevisiae sgs1 mgt1 strain, active compounds read high
How it was run: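 Yeast cells carrying a defined DNA-repair defect were exposed to test compounds. Growth inhibition was measured relative to vehicle-treated controls.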

[4] = NCI Yeast Anticancer Drug Screen. Data for the cln2 rad14 strain (AID 165);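 note: 0% = growth equal to vehicle treated cultures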; conditions: S. cerevisiae cln2 rad14 strain, active compounds read high
How it was run: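 Growth inhibition, relative to vehicle-treated controls, is the read-out. The test organism is a yeast strain with defined genetic alterations, cln2 rad14.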

[5] = NCI Yeast Anticancer Drug Screen. Data for the bub3 strain (AID 167); conditions: S. cerevisiae bub3 mutant strain, active compounds read high
How it was run: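 Yeast carrying a defined mutation is treated with each compound, and growth is compared with that of vehicle-exposed cells to give inhibition.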

[6] = NCI Yeast Anticancer Drug Screen. Data for the mlh1 rad18 strain (AID 175); conditions: S. cerevisiae mlh1 rad18 strain growth inhibition, active compounds read high
How it was run: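 Cells of a genetically altered yeast strain, deficient in DNA damage repair, were treated with compound. Their growth was then compared with that of vehicle-treated cultures to give inhibition.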

[7] = at 5.0 µM (retest, dose inferred, filed as 0.5)
[8] = at 50.0 µM (retest, dose inferred, filed as 5.0)

SMILES | growth inhibition [1, 7] | growth inhibition [1, 8] | growth inhibition ([1]; at 50.0 µM) | growth inhibition [2, 7] | growth inhibition [2, 8] | growth inhibition ([2]; at 50.0 µM) | growth inhibition [3, 7] | growth inhibition [3, 8] | growth inhibition ([3]; at 50.0 µM) | growth inhibition [4, 7] | growth inhibition [4, 8] | growth inhibition ([4]; at 50.0 µM) | growth inhibition [5, 7] | growth inhibition [5, 8] | growth inhibition ([5]; at 50.0 µM) | growth inhibition [6, 7] | growth inhibition [6, 8] | growth inhibition ([6]; at 50.0 µM)
Cc1cc2nc3[nH]c4c(Cl)cc(Cl)cc4c3nc2cc1C | 26% | 28% | -36.8% | 14% | 10% | -28.6% | 3% | 3% | -7.3% | -10% | 5% | 56.4% | -4% | 8% | -70.8% | 4% | 19% | -20.6%
O=C(COc1ccc(Cl)cc1)OCCO | 0% | 0% | 4.9% | -4% | 0% | -5.75% | -3% | -1% | 0.4% | 3% | 5% | 40.4% | 2% | 4% | -5.6% | 3% | 5% | -25.6%
N#Cc1c(-c2ccc(Cl)c(Cl)c2)c(-c2ccc(Cl)c(Cl)c2)nn(CCO)c1=O | 73% (active) | 96% (active) | 97.8% (active) | 44% | 98% (active) | 97.6% (active) | 50% | 97% (active) | 97.5% (active) | 39% | 95% (active) | 96.8% (active) | 43% | 97% (active) | 96.3% (active) | 72% (active) | 96% (active) | 97.5% (active)
C#CC(C)(C)OC(C)=O | -2% | 26% | 69.9% | 0% | 0% | 19.2% | -1% | 5% | 69.5% | 2% | 0% | 5.75% | 1% | 4% | 35.6% | -1% | 4% | 76.6% (active)
OCCN1CCN(CCCN2c3cc(Cl)ccc3Sc3ccsc32)CC1 | -8% | 98% (active) | 98.5% (active) | 0% | 98% (active) | 98.4% (active) | -7% | 95% (active) | 98.7% (active) | -7% | 97% (active) | 94.4% (active) | -2% | 97% (active) | 97.6% (active) | -7% | 97% (active) | 98.1% (active)
O=C(O)/C=C/c1ccc2c(c1)CCCC2 | 0% | 83% (active) | 90.1% (active) | -8% | 66% | 73% (active) | 3% | 79% (active) | 73.5% (active) | -28% | 70% (active) | 85.3% (active) | -11% | 70% (active) | 64% | -19% | 87% (active) | 62.9%
O=C1CSC(=S)N1/N=C/c1ccc(Cl)c([N+](=O)[O-])c1 | 28% | 86% (active) | 63.8% | 0% | 40% | 52.1% | 2% | 77% (active) | 27.4% | -16% | 40% | -37.7% | -8% | 46% | 57.9% | 2% | 91% (active) | 61.2%
O=C(O)/C=C\C(=O)Nc1ccc2c(c1)C(=O)c1cc(F)ccc1-2 | 10% | 20% | 29% | -1% | -7% | -2.7% | -4% | 19% | -5.2% | -6% | 6% | 68.2% | -2% | 2% | -36.6% | 8% | 17% | 4.5%
COC(CO)(OC)c1ccccc1 | -163% | -65% | -0.65% | -50% | -50% | -2.9% | -66% | -49% | -9% | -63% | -70% | 25.6% | -70% | -71% | -29.1% | -128% | -130% | 3.5%
CC(SC1=CC(=O)c2c(Cl)ccc(O)c2C1=O)C(=O)O (configuration not stated) | 10% | 13% | 5.7% | 2% | 16% | 1.25% | 22% | 30% | -25.1% | -9% | 7% | -47.5% | 0% | 17% | 6% | 3% | 26% | 8.35%
OC(C1CCC=NN1C(O)(C(F)(F)F)C(F)(F)F)(C(F)(F)F)C(F)(F)F (configuration not stated) | 8% | 86% (active) | 89.7% (active) | -3% | 71% (active) | 83.1% (active) | -2% | 69% | 87.7% (active) | 12% | 58% | 78.8% (active) | -6% | 78% (active) | 92.5% (active) | 9% | 87% (active) | 94% (active)
N#Cc1c(-c2ccc([N+](=O)[O-])cc2)c(C#N)c(=O)n(NS(=O)(=O)c2ccccc2)c1S | 35% | 91% (active) | 51.8% | 15% | 81% (active) | 81.6% (active) | 17% | 88% (active) | 78% (active) | 46% | 67% | 40% | 46% | 87% (active) | 61.6% | 31% | 81% (active) | 78.8% (active)
CC(=O)Oc1c(C2CCCCC2)cc([N+](=O)[O-])cc1[N+](=O)[O-] | 96% (active) | 99% (active) | 99.5% (active) | 91% (active) | 99% (active) | 99.7% (active) | 98% (active) | 99% (active) | 99.5% (active) | 79% (active) | 99% (active) | 98% (active) | 85% (active) | 99% (active) | 99.5% (active) | 97% (active) | 98% (active) | 99.6% (active)
CC(NC(=O)C(NC(=O)C(NC(=O)C(F)(F)F)C(C)C)C(C)C)C(=O)Oc1c(Cl)c(Cl)c(Cl)c(Cl)c1Cl (configuration not stated) | 5% | 70% (active) | 59% | 6% | 62% | 86.7% (active) | 21% | 80% (active) | 82.9% (active) | 10% | 68% | 77.7% (active) | -20% | 65% | 85.6% (active) | 28% | 83% (active) | 78.7% (active)
COc1cc(C2C=C(c3ccccc3)Oc3cc4c(cc32)OCO4)cc(OC)c1OC (configuration not stated) | 8% | 21% | -30.1% | -11% | 16% | -39.9% | -13% | 25% | -7.8% | -10% | 27% | -5.3% | -33% | 38% | 11.9% | 1% | 23% | 3.4%
Cc1c(C2Cc3ccccc3N2C(=O)/C=C\C(=O)O)c2ccccc2n1C (configuration not stated) | 33% | 32% | 74.8% (active) | 25% | 35% | 33.4% | 39% | 34% | 40.4% | 31% | 35% | 53.5% | 38% | 38% | 32.6% | 42% | 35% | 22.4%
Cc1ccc(N2C(c3ccccc3)=CC(=C3C=CC(=O)C=C3)C=C2c2ccccc2)cc1 | 9% | 71% (active) | 94.2% (active) | 12% | 83% (active) | 98.5% (active) | 7% | 83% (active) | 93.7% (active) | -5% | 71% (active) | 78.9% (active) | 7% | 80% (active) | 92.5% (active) | 13% | 89% (active) | 96.8% (active)
CC(=O)c1sc2c(c1O)c(=O)n(-c1ccccc1)c(=S)n2-c1ccccc1 | -4% | 75% (active) | 68.3% | 19% | 83% (active) | 67.4% | 10% | 88% (active) | 75.5% (active) | 16% | 95% (active) | 80% (active) | 25% | 94% (active) | 58.4% | -11% | 87% (active) | 29.9%
O=c1c2ccccc2sc2cccc(NCCCN3CCN(CCCNc4cccc5sc6ccccc6c(=O)c45)CC3)c12 | -1% | 4% | 28.4% | -2% | -3% | -10.7% | 4% | 13% | 3.3% | -3% | -6% | 46% | -2% | -5% | -9.1% | -3% | -65% | 0.6%
